About 800 (0.36%) of roughly 220,000 compounds were called active.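 How the source made its calls: active means inhibition above about 50% (limit read from the data); inactive means the rest.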 This excerpt belongs to a sample that is enriched for actives.

The experiment deals with calpain II (m-calpain), Sus scrofa. Nature of the experiment: m-calpain protease activity blockers – biochemical, fluorogenic peptide substrate, 1536-well, primary screen (AID 1236). The conditions noted are these: purified calpain II, 30 min, at 16 µM, stronger effect = higher value.
Take `O=C1C=CC(=O)N1c1ccc(N2CCCCC2)cc1`: the inhibition is 2.8% (inactive).
Then `CCc1cc(-c2n[nH]c(=S)n2CC(C)C)cs1`, with 44.2% (inactive); and `CCOc1ccc(C(=O)Nc2nccs2)cc1[N+](=O)[O-]`, with 0.78% (inactive); and `Nc1c(Cl)cc(S(N)(=O)=O)cc1S(N)(=O)=O`, with -2.3% (inactive).
Regarding `Cc1ccccc1C(=O)OC1OC(=O)C(Cl)=C1Nc1ccccc1` (stereo unspecified), the inhibition was -2.86% (inactive).
The value for `Cc1ccc(C)c2c1cc(C)c1nnc(SCC(=O)Nc3cccc(C(=O)O)c3)n12` was -13.6% (inactive); that for `O=C(CN1C2=NCCN2c2ccccc21)c1cccs1` was -7.58% (inactive).
The value for `Cn1c(N)c(C(=O)COC(=O)C23CC4CC(CC(C4)C2)C3)c(=O)n(C)c1=O` was 79.2% (active); that for `Cc1nc(NC2=NC(C(=O)Nc3ccc(Cl)cc3)CC(=O)N2)nc2ccccc12` (stereo unspecified) was 6.9% (inactive).
The value for `O=P(O)(CP(=O)(c1ccccc1)c1ccccc1)c1ccccc1O` was -11.7% (inactive); that for `CCc1nnc(NC(=O)CCCSc2nc3ccccc3[nH]2)s1` was 2.67% (inactive).
In the case of `CCc1ccc(Oc2nc([N+](=O)[O-])nn2C)cc1`, the inhibition was -6.47% (inactive).
The value for `Nc1nc(-c2sc3nc4c(cc3c2N)CCCC4)nc(N2CCOCC2)n1` was -253% (inactive).
Then `Cc1ccc(OCCCn2c(=O)oc3ccccc32)cc1`, with 21.8% (inactive).
`C/C(=N\NC(=O)CNc1cccc2ccccc12)c1ccc(Br)s1`: the inhibition was 17.6% (inactive).
The value for `CCCN(C(=O)CSc1nnnn1C)c1c(N)n(Cc2ccccc2)c(=O)[nH]c1=O` was -5.69% (inactive); that for `O=C(Nc1ccc2c(c1)CCC2)c1cccc(S(=O)(=O)Nc2ccccc2Cl)c1` was 55.1% (active); that for `CC(Sc1nnnn1C1CCCCC1)C(=O)O` (stereo unspecified) was -11.2% (inactive).
As to `COc1ccc(S(=O)(=O)N(CC(=O)N/N=C/c2ccccc2C(=O)O)c2ccccc2OC)cc1`, the inhibition was -1.16% (inactive).
Regarding `O=C(NCCc1csc(-c2ccccc2)n1)c1ccccc1F`, the inhibition was 18.7% (inactive).
Then `CC1CC1C(=O)OCC(=O)c1c(N)n(C)c(=O)n(C)c1=O` (stereo unspecified), with 3.06% (inactive); and `COc1ccc(-c2nnc3ccc(SCc4ccccc4)nn23)cc1`, with -6.26% (inactive).
Then `CN(C(=O)CCn1c(=S)oc2ccccc21)C1CCCCC1`, with 6.83% (inactive).
The value for `CCC(=O)Nc1ccc(C(=O)N2CCN(C(=O)c3ccco3)CC2)cc1` was 50.8% (active); that for `C/C(=N\OCC(=O)O)c1ccc(Cl)cc1` was 25.9% (inactive); that for `CCOC(=O)c1ccc2c(c1)nc(C)n2CC` was 14.2% (inactive).
As to `CC(=O)c1ccc(NC(=O)C2CC(=O)Nc3nc4ccccc4n32)cc1` (stereo unspecified), the inhibition is -19.9% (inactive).
On to `Cc1ccc2nc(-c3ccccc3)cc(C(=O)O)c2c1`, for which the inhibition is -19.3% (inactive).
Then `Cc1cccc2cc3c(N)c(C(=O)N4CCCc5ccccc54)sc3nc12`, with -64.7% (inactive); and `CC(C)C[C@H](NC(=O)[C@@H]1O[C@H]1C(=O)O)C(=O)NCCCCN=C(N)N`, with 98.8% (active).
Then `O=C(Nc1ccccc1C(F)(F)F)N1CCCC1c1cccnc1` (stereo unspecified), with 3.9% (inactive); and `Cn1nc(C(C)(C)C)c(NC(=O)c2sccc2Cl)c1C(C)(C)C`, with -8.61% (inactive); and `COc1cc(/C=N/O)cc(Br)c1OCc1cccc(Cl)c1`, with 56.7% (active).
Then `C=CCn1c(-c2ccc(Cl)cc2)ccc(C#N)c1=O`, with -6.13% (inactive); and `O=[N+]([O-])c1ccc(N2CCSCC2)cc1O`, with 2.99% (inactive).
Regarding `COC/C=C/C1=CC2=CC(=O)C(C)(OC(=O)CCC(=O)OC)C(=O)C2=CO1` (stereo unspecified), the inhibition is -93.8% (inactive).
The value for `CCN(CC)CCNC(=O)CCCCCn1c(=O)[nH]c2cc(C(=O)OC)ccc2c1=O` was -103% (inactive); that for `CC1=NNC(=O)C1CCC(=O)N/N=C(\C)c1ccc(Cl)cc1` (stereo unspecified) was -20.4% (inactive).
The value for `Cc1ccc(N2CCN(C3=NC(=O)/C(=C\c4cccs4)S3)CC2)cc1` was 76.7% (active); that for `CC(C)CNC(=O)CC(c1ccccc1)c1c(O)ccc2ccccc12` (stereo unspecified) was -74.9% (inactive).
Then `COc1ccccc1N1CCN(C(=O)CSc2ncnc3c2cnn3-c2ccc(C)c(C)c2)CC1`, with -19.6% (inactive).
As to `CC(=O)N1C(C)c2ccccc2C(C)(C)CC12CCCCC2` (stereo unspecified), the inhibition was 10.1% (inactive).
Then `O=c1c2ccccc2c(-c2ccccc2)nn1Cc1ccccc1`, with 11.2% (inactive); and `Cc1coc2cc3oc(=O)c(CCC(=O)O)c(C)c3cc12`, with -98.6% (inactive).
Then `CC(C)NC(=S)NN=C1CCCCCCCCCCC1`, with 54.9% (active); and `O=C(COC(=O)c1cnccn1)Nc1cccc2ccccc12`, with -43.3% (inactive); and `NC(=O)CC[C@@H]1NC(=O)[C@H](CO)NC(=O)c2cc([N+](=O)[O-])cc(I)c2NCC[C@@H](C(N)=O)NC1=O`, with -33.7% (inactive).
Then `O=C(c1cccc(F)c1)N1CCN(c2ccc([N+](=O)[O-])c(N3CCCCC3)c2)CC1`, with 5.06% (inactive); and `CNC(=O)c1csc(Cc2c(Cl)sc3ccc(Cl)cc23)n1`, with 0.86% (inactive); and `CCNC(=O)N1c2ccccc2Sc2ccccc21`, with -4.08% (inactive).
Regarding `CNc1nc(SC)nc(N(C#N)CC(=O)OC)n1`, the inhibition is -4.33% (inactive).
Then `CC(=NCc1ccco1)c1c(C(F)(F)F)[nH]n(-c2nc3ccccc3s2)c1=O`, with -91.3% (inactive); and `O=C(c1ccc(Cl)c([N+](=O)[O-])c1)N1CCN(c2ccccc2)CC1`, with 14% (inactive).
Then `O=c1cc(N2CCCCC2)c(-c2ccccc2)nn1Cc1cccc(F)c1`, with 55.9% (active); and `CC(C)c1nccn1S(=O)(=O)c1cc([N+](=O)[O-])ccc1Cl`, with 12% (inactive).
Then `COC(=O)Cc1c(O)ccn(Cc2cccc(C(F)(F)F)c2)c1=O`, with -20.3% (inactive); and `CCS(=O)(=O)c1cc([N+](=O)[O-])c(Sc2ccccc2N)s1`, with 3.47% (inactive).
In the case of `COc1ccc(C(=O)Nc2cccnc2)cc1C(=O)Nc1cccnc1`, the inhibition is 17.3% (inactive).
As to `NCCCCCC(=O)N/N=C/c1ccc2nccnc2c1`, the inhibition is -3.28% (inactive).
Then `CC(C)Oc1ccc(CCc2n[nH]c(=S)n2Cc2ccccc2)cc1`, with 53.5% (active).
Then `C=CCN(c1ccccc1C(=O)NCC(=O)OCC)S(=O)(=O)c1ccc(C)cc1`, with -6.73% (inactive); and `O=c1cc(N2CCN(Cc3ccccc3)CC2)c(-c2ccccc2)n[nH]1`, with -13.6% (inactive); and `COc1ccc(C)cc1NC(=O)c1ccc(-c2ccc(C(C)=O)cc2)o1`, with -135% (inactive).
Regarding `O=C(OCC#CCSc1nnc(-c2ccncc2)o1)c1sc2ccccc2c1Cl`, the inhibition is 20.6% (inactive).
The value for `CN(C)CCCSc1ccccc1NC(=O)/C=C/c1ccccc1` was -17.5% (inactive); that for `Cc1cccc(NC(=S)N(CCN(C)C)C(C)c2ccco2)c1` (stereo unspecified) was -1.81% (inactive).
The value for `O=C(Nc1ccccc1Cl)O/N=C(/c1ccccc1)c1ccccn1` was -15.9% (inactive).
The value for `Cc1cc([N+](=O)[O-])c(-c2ccc(/C=N/n3cnnc3)o2)cc1Cl` was 58.9% (active); that for `Oc1c(Br)cc(/C=N/NC(=S)NCC2CCCO2)cc1Br` (stereo unspecified) was -20.7% (inactive).
`CC(C)N(Cc1ccccc1)C(=S)Nc1ccc(OC(F)F)cc1`: the inhibition was 18.2% (inactive).
The value for `COc1ccc(C(=O)O/N=C(\N)Cc2ccc(Cl)cc2Cl)cc1OC` was 11.8% (inactive).
Then `Cc1cccc(N(C)C(=O)c2cc3c(=O)[nH]c4ccc(C)cc4c3s2)c1`, with -47.9% (inactive); and `O=C(CN(c1cccc(Cl)c1)S(=O)(=O)c1ccccc1)NN=C1CCCC1`, with -9.25% (inactive).
The value for `N#CCCCn1c(O)c(N=NC(=O)C(O)c2ccccc2)c2ccccc21` (stereo unspecified) was -3.6% (inactive).
Regarding `c1ccc(-c2cc(N3CCCCC3)c3ccccc3n2)cc1`, the inhibition was 50.5% (active).
Then `Cc1ccc(-n2ncc3c(Nc4cccc(C(=O)O)c4)ncnc32)cc1`, with 10.2% (inactive); and `CCCCSc1nc2ccccc2[nH]1`, with -22.6% (inactive); and `CC(C)(C)NC(=O)C(=O)NN=C1CCCCCCC1`, with -5.09% (inactive).
The value for `O=C(O)CCn1cc(/C=C/C(=O)c2ccc(Cl)cc2)c(-c2cccc(Br)c2)n1` was 31.9% (inactive); that for `O=C(Nc1ccc(S(=O)(=O)Nc2nccs2)cc1)c1cc(-c2ccncc2)nc2ccccc12` was -37.6% (inactive).
The value for `O=C1Nc2ccc([N+](=O)[O-])cc2C1=Nc1cccc(CO)c1` was 21.2% (inactive); that for `O=C(COC(=O)CCCSc1nc2ccccc2[nH]1)Nc1ccc(Oc2ccccc2)cc1` was 51.3% (active); that for `CCC(C(=O)OCC(=O)Nc1ccc(C(=O)Nc2ccc(OC)cc2)cc1)c1ccccc1` (stereo unspecified) was 38% (inactive).
For the compound `COc1ccc(CN2CCCCC2C)cc1OC` (stereo unspecified), the inhibition was -66% (inactive).
The value for `Nc1ccc(Cl)c(S(=O)(=O)Nc2ccccc2Cl)c1` was -15% (inactive).
Then `Cc1nn(Cc2ccc(F)cc2)c(C)c1NC(=O)c1cccnc1Cl`, with 7.19% (inactive); and `NC(N)=N/N=C/c1ccc(OCc2ccc(Cl)cc2Cl)cc1`, with 61.9% (active).
The value for `CS(=O)(=O)c1ccc2nc(NC(=O)c3ccc(Cl)nc3)sc2c1` was 8.84% (inactive).
Consider `CC(C)(C)c1ccc(CCC2OCC(CN3CCOCC3)O2)cc1` (stereo unspecified), for which the inhibition was -40.5% (inactive).
The value for `O=c1cc(-c2ccccc2)nc(N2CCCCC2)[nH]1` was -13.8% (inactive); that for `Nc1ccccc1SC(C[N+](=O)[O-])c1ccccc1` (stereo unspecified) was 2.09% (inactive).
Then `CCNC(=S)N1CCN(C(=O)c2ccco2)CC1`, with -6.94% (inactive); and `Nc1ccccc1Sc1ccc(C(F)(F)F)cc1[N+](=O)[O-]`, with 87.2% (active).
The value for `NS(=O)(=O)c1ccc(CNC(=O)c2cnccn2)cc1` was -9.46% (inactive).
In the case of `CCOC(=O)c1cc2c(=O)n3ccccc3nc2n(CC(C)C)c1=NC(=O)c1c(-c2c(F)cccc2Cl)noc1C`, the inhibition was -60.6% (inactive).
The value for `CCOC(=O)c1c(C)nn(-c2ncccc2NC(=O)CCC(=O)O)c1C` was 10.4% (inactive).

In general, inhibition refers to the relative decrease from the control value, in per cent.

(Values after PubChem BioAssay AID1236 (Emory University Molecular Libraries Screening Center, 2008).)
